12-LOX inh = Primary qHTS assay for inhibitors of human arachidonate 12S-lipoxygenase (ALOX12): Round 2; 580,000 tested, 1.1% active; Potency, µM (series often up to 108 µM), hits mostly inhibitors; purified 12hLO, xylenol orange hydroperoxide absorbance; Polyunsaturated fatty acid lipoxygenase ALOX12 (Homo sapiens), P18054; AID 1671190, 2021
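Purified human 12hLO (150 nM final) in 25 mM Hepes, 0.01% Triton X-100, pH 7.0 was preincubated 15 min at room temperature with compound. Then 40 uM arachidonic acid was added, 30 min. Hydroperoxide was read by Fe-XO absorbance ratio 573/405 nm.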
Glioma ERSR ind = qHTS for Inducers of the Endoplasmic Reticulum Stress Response (ERSR) in Human Glioma: qHTS; Potency, µM, hits mostly activators; AID 602332, 2012; U87-MG GRP78 promoter luciferase reporter, 16 h; 420,000 tested, 0.02% active; note: series mostly up to about 76 µM; nearly all actives have a fitted effect of over 35% in size
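Stably transfected U87-MG glioma cells carrying a GRP78-based luciferase sensor; 16 h compound incubation. Luminescence end-point read 10 min after Bright-Glo addition at room temperature.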
Sfp PPTase inh = qHTS Assay for Inhibitors of Bacillus subtilis Sfp phosphopantetheinyl transferase (PPTase); Biochemical Sfp PPTase activity, qHTS; Potency, µM, actives largely listed as inhibitors; 310,000 tested, 3.5% active;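 note: the enzyme is Sfp with the accession as filed and its product quenches rhodamine fluorescence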
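After 15 min at room temperature with compound, 15 nM Sfp received 5 uM rhodamine-CoA plus 12.5 uM BHQ-2-ybbR (50 mM Hepes pH 7.6, 10 mM MgCl2). Rate came from the fluorescence difference over 30 min, ex 525/em 598 nm.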
G9a inh = qHTS Assay for Inhibitors of Histone Lysine Methyltransferase G9a. G9a H3K9 monomethylation, AlphaScreen, 2 h. Potency, µM (doses to about 102 µM), usual class: inhibitors. Histone-lysine N-methyltransferase EHMT2 (Homo sapiens), Q96KQ7. 350,000 tested, 8.8% active; note: nearly all actives have a fitted effect of over 75% in size
Target sequence (Q96KQ7 913-1193 limits assumed): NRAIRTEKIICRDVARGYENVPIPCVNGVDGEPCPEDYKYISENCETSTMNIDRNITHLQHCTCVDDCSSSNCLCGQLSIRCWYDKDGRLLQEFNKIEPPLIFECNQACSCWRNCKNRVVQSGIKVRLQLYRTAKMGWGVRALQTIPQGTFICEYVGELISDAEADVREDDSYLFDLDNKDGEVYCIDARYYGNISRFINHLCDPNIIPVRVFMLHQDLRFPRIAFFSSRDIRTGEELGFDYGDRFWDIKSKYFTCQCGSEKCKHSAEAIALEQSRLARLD
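G9a (20 nM) preincubated 15 min RT with compounds, then 500 nM biotinylated H3K9 peptide and 20 uM SAM added; 2 h RT reaction. Monomethyl-H3K9 product detected by AlphaScreen with anti-H3K9me1 antibody, streptavidin donor and anti-rabbit IgG acceptor beads.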
VDR inhibitor = Inhibitors of the vitamin D receptor (VDR): qHTS; Vitamin D3 receptor (Homo sapiens), P11473; Potency, µM, usual class: inhibitors; VDR-SRC2-3 peptide fluorescence polarization, 2 h; 400,000 tested, 0.93% active
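FP read-out; VDR + SRC2-3 coactivator peptide; 23 nl compound by pintool; 2 h RT incubation; reagents held at 4 deg C, protected from light.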
A number is an active result; 0 = inactive; ? = inconclusive; - = not tested or not shown; ! = not confirmed by another sample; [ ] = another dose, or the depositor's remark. The full list was thinned out, with hits kept by preference. Calls come from the whole dose curve; as a rule, active = well fitted curve in the direction sought with a large enough effect; inconclusive = small, poorly fitted or top-dose-only effect, or another doubt; inactive = no such curve, though single readings can be large; an effect the other way counts as inactive or inconclusive.

SMILES	12-LOX inh	Glioma ERSR ind	Sfp PPTase inh	G9a inh	VDR inhibitor
COC(=O)c1ccc(C2c3c(oc4ccc(Cl)cc4c3=O)C(=O)N2CCN2CCOCC2)cc1 (centres undefined)	0	0	0	20µM	0
NC[C@H]1O[C@@H](CO)[C@@H](O)[C@H]1N1CCN(c2ncccn2)CC1	20µM	-	-	-	-
Cc1ccc(-c2nc(CNc3ccc(Br)cc3)no2)cc1	0	-	-	-	-
CCCN1CCN(C(=O)c2ccccc2-c2nc3ccccc3s2)CC1	0	0	0	40µM	0
O=C(NC[C@H]1O[C@@H](CO)[C@@H](O)[C@H]1N1CCCC1)c1ccccc1	0	-	-	-	-
N#Cc1nc(Cc2cccc3ccccc23)oc1N1CCCCC1	?	0	0	15.8µM	0
COC(=O)C1=C(CCc2ccccc2)NC(=O)NC1c1ccc(Cl)cc1 (centres undefined)	35µM	0	-	-	0
C[C@H](N)c1nnc(SCC(=O)c2ccc(Cl)cc2)o1	0	0	0	?	0
Cn1cc(-c2cc3n(n2)CCCN3C(=O)CCC(=O)NC2CCCC2)c2ccccc21	0	-	-	-	-
Cc1ccccc1-c1nnn(Cc2cc(=O)n3ccsc3n2)n1	0	-	-	-	-
COc1cccc(C(=O)OC(C)CN2CCCC2)c1 (centres undefined)	0	0	0	0	0
CCn1c(SCC(=O)c2c(N)n(C3CC3)c(=O)[nH]c2=O)nnc1-c1ccccc1OC	?	0	-	2µM	0
O=C(Oc1ccc2cc(-c3ccccc3)c(=O)oc2c1)C1CC1	0	-	-	-	-
C=CCN=c1scc(-c2ccco2)n1/N=C/c1ccc(O)c(O)c1O	17.8µM	0	7.08µM	7.94µM	0
CCN(CC)C(=O)CSc1ncccc1-c1nc2ccccc2[nH]1	0	0	0	50.1µM	0
COc1cccc(NS(=O)(=O)c2ccc3c(c2)C2C=CCC2C(c2ccc(C(=O)O)cc2)N3)c1 (centres undefined)	13µM	0	32µM	7.9µM	?
CCc1ccc(CC)c(C(=O)Cn2cnc3c2c(=O)n(C)c(=O)n3C)c1	0	-	-	-	-
CC(=O)c1ccccc1NC(c1nnnn1-c1c(C)cccc1C)C1CC1 (centres undefined)	0	-	-	-	-
O=C(CN1CC(=O)Oc2ccccc21)OCC(=O)c1cccc(Br)c1	-	0	70.8µM	44.7µM	0
O=c1c(C(c2ccccc2)c2c(O)nc3n(c2=O)CCS3)c(O)nc2n1CCS2	?	0	0	40µM	0
Cc1ccnc(NC(c2ccccc2)c2ccc3cccnc3c2O)c1 (centres undefined)	?	0	-	-	?
Cc1nc2ccccn2c1C(=O)NNC(=O)Nc1ccccc1	0	0	0	50µM	0
CCOc1ccc2nc(NC(=S)N(C)C)sc2c1	45µM	0	40µM	1.6µM	0
COc1cccc(NC(=O)CN(C)C(=O)c2ccccc2OCc2c(C)noc2C)c1	0	0	-	7.9µM	0
COc1cccc(N2CCN(Cc3ncc(-c4ccccc4)o3)CC2)c1	0	0	0	?	0
SMILES	12-LOX inh	Glioma ERSR ind	Sfp PPTase inh	G9a inh	VDR inhibitor
CCOC(=O)c1c(N2C(=O)C=CC2=O)sc(C)c1C	-	0	2.5µM	?	0
CCOC(=O)Cc1nnc(SC(C)C(=O)Nc2cc(Cl)ccc2C)n1C (centres undefined)	0	-	-	-	-
Cc1ccc(-c2noc(C3CCCN(S(=O)(=O)c4ccc(S(=O)(=O)N(C)C)cc4)C3)n2)o1 (centres undefined)	0	0	0	0	0
O=C(CCl)N1N=C(c2ccco2)CC1c1cccs1 (centres undefined)	-	0	28.2µM	10µM	0
O=C(Cc1ccc2ccccc2c1)NCCc1cccc2cccnc12	0	-	-	-	-
Cc1[nH]n(-c2ccccc2)c(=O)c1/C=N/c1nn[nH]n1	?	0	0	50µM	0
CC/C=C\C/C=C\C/C=C\CCCCCCCCCCCC(=O)O	0[12.5 µM]	0	0	0	50µM
CCOc1cc(/C=C(\C#N)C(=O)Nc2cccc(C(=O)O)c2)cc(Br)c1OC(=O)c1ccc(OC)cc1	45µM	?	79µM	56µM	25µM
O=C(/C=C/c1ccc([N+](=O)[O-])cc1)/C=C/c1ccco1	17.8µM	-	50.1µM	10µM	-
CSCC[C@@H](C(=O)Nc1ccc2c(c1)OCCO2)N1Cc2ccccc2C1=O	0	0	0	?	0
CCOC(=O)C1CCN(c2cc3c(cc2NC(=O)c2ccccc2Cl)n(C)c(=O)n3C)CC1	0	0	0	8.9µM!	0
O=C(Cc1ccc(Cl)cc1)Nc1ccc(S(=O)(=O)Nc2ncccn2)cc1	?	0	0	79µM	0
COc1ccc(Cc2n[nH]c(=S)n2CC(C)C)cc1	14µM	-	-	-	-
O=C(O)C1C2C=CC(C2)C1C(=O)Nc1cccc(F)c1 (centres undefined)	?	0	0	0	0
Cc1cc(C)c[n+](CC(=O)c2ccc(-c3ccccc3)cc2)c1	0	0	0	50µM	0
Cc1ccc(C2=NN(C(=O)c3ccccc3F)C(c3ccccc3F)C2)cc1 (centres undefined)	0	0	50µM	16µM	0
CCc1ccc(O)c(OC)c1	0	-	-	-	-
COc1cc(OC)c(NC(=O)Cn2c(N(C)Cc3ccccc3)nc(C)cc2=O)cc1Cl	0	-	-	-	-
Cc1ccc(CCNC(=O)CCCc2nnc3n(C)c(=O)c4sccc4n23)cc1	0	-	-	0	0
Cc1cc(SCC(=O)NC2(C)CCS(=O)(=O)C2)nc2c(C)cccc12 (centres undefined)	0	-	-	-	-
Cc1ccc(-c2cccc(NC(=O)C3C(C(=O)O)[C@@H]4C=C[C@H]3C4)c2)o1 (some centres undefined)	?	0	7.9µM	16µM	0
Cc1ccc(CN2C(=O)[C@@H]3C[C@@H](O)CN3C3(CN(Cc4ccc(F)cc4)C3)C2=O)o1	0	-	-	-	-
N#CCCN(Cc1ccccc1)C(=S)NC(=O)c1ccccc1	0	0	0	?	0
OC1CCCN(CC(O)COC(c2ccccc2)c2ccccc2)C1 (centres undefined)	?	0	0	18µM	0
Cc1ccc(OCc2cc(C(=O)NC(Cc3ccccc3)c3ccccc3)no2)cn1 (centres undefined)	0	-	-	-	-
CC(CCc1ccccc1)NC(=O)c1ccc[n+]([O-])c1 (centres undefined)	0	-	-	-	-
COc1ccc(C(=O)Nc2ccc(N3CCOCC3)cc2)cc1S(=O)(=O)N1CCCC1	0	0	-	50µM	0
CN(Cc1ccccc1NC(=O)Cc1ccc(C(F)(F)F)cc1)C1CCCCC1	0	-	-	-	-
